Assay results reported in PubChem BioAssay (NCATS).
Records with an inconclusive call do not appear. The source made the active and inactive calls. Unless noted, calls come from the whole dose curve; as a rule, active = well fitted curve in the direction sought with a large enough effect; inconclusive = small, poorly fitted or top-dose-only effect, or another doubt; inactive = no such curve, though single readings can be large; an effect the other way counts as inactive or inconclusive.

Key:
[1] = Validation of Assay for Modulators of Lamin A Splicing (AID 1459; active = well fitted curve in the direction sought with a large enough effect in the signal ratio; the % refers to the signal ratio;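 note: cells exposed to compound for two days before reading; 0% is about no effect; ratio rise marks activators and ratio drop marks inhibitors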)
Method in brief: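 S3 HeLa cells stably expressing a lamin A-EGFP splicing minigene and DsRed2 were seeded at 600 cells/well in Opti-MEM with 2% FBS, pin-dosed, and incubated 48 hrs at 37 °C, 5% CO2. Laser-scanning cytometry (488 nm) gave GFP/RFP total intensity ratio.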

[2] = qHTS Assay for Lipid Storage Modulators (AID 1519; calls by dose curve; for activity change, negative = inhibition: % is set by controls: 0 for no effect and ±100 for the full control effect); conditions: Drosophila S3 cells, BODIPY lipid droplet/cell ratio, laser cytometry, cells loaded with oleic acid
Method in brief: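 Cells seeded at 5,000 per well were treated with compounds over a concentration series and loaded with oleic acid (400 uM, as added). Lipid droplet fluorescence (488 nm excitation, 500-530 nm channel) was read by laser-scanning cytometry and normalized to 20 uM Triacsin C.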

[3] = target: DNA repair nuclease/redox regulator APEX1 (Homo sapiens) (UniProt P27695); assay: qHTS Validation Assay for Inhibitors of the Human Apurinic/apyrimidinic Endonuclease 1 (APE1) (AID 1705;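 note: TAMRA fluorescence gain over two minutes as APE1 cuts a quenched THF abasic duplex; % is set by controls: 0 for no effect and ±100 for the full control effect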)
Chain of DNA repair nuclease/redox regulator APEX1 (Homo sapiens) (P27695 whole entry, looked up): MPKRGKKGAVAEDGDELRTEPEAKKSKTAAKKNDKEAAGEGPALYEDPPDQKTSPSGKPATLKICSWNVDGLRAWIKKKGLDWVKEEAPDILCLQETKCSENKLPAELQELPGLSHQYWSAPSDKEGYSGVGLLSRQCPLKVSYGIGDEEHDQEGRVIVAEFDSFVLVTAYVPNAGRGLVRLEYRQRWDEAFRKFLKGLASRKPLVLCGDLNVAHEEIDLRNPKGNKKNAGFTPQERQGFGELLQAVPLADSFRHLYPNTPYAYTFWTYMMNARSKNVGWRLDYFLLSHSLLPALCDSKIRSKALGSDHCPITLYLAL
Method in brief: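 Human APE1 was preincubated with compound for 15 min at room temperature, then 50 nM (final) THF-abasic double-stranded DNA substrate bearing 5'-TAMRA and 3'-BHQ-2 was added. Incision-driven fluorescence rise (ex 525/em 598 nm) was read kinetically.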

[4] = Counterscreen for APE1 Inhibitors: Fluorescent Dye Displacement Validation Assay (AID 1707);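 note: plate controls were ThO with dsDNA and no compound for no effect and ThO without dsDNA for full effect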
Method in brief: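 Thiazole Orange displacement from dsDNA: 250 nM ThO with 50 nM TAMRA-labelled abasic-site (tetrahydrofuran) duplex in 50 mM Tris-HCl pH7.5, 50mM NaCl, 2 mM MgCl2, 0.01% Tween-20. Loss of endpoint fluorescence (ex 480 nm, em 540 nm) flags DNA binders.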

[5] = qHTS for differential inhibitors of proliferation of Plasmodium falciparum line 7G8 (AID 1815);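 note: potency is the fitted concentration of half-maximal effect; parasite growth measured after three days of incubation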
[6] = qHTS for differential inhibitors of proliferation of Plasmodium falciparum line Dd2 (AID 1882); conditions: Potency: Plasmodium falciparum Dd2 proliferation inhibition;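 note: compound exposure of 72 h on infected erythrocytes; plate controls were DMSO vehicle for no effect and 0.29 µM artemisinin for full effect; nearly all actives have a fitted effect of over 65% in size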
Method in brief: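 SYBR Green I DNA fluorescence read-out, ex 485/em 535 nm. Signals were normalized to 0.29 uM artemisinin and DMSO wells, then corrected using vehicle-only plates flanking each stack. Parasite growth ran 72 h in erythrocytes before lysis.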

[7] = qHTS for differential inhibitors of proliferation of Plasmodium falciparum line W2 (AID 1883); conditions: Potency: Plasmodium falciparum W2 proliferation inhibition;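 note: potency is the fitted concentration of half-maximal effect; parasites grown with compound for 72 h before lysis and staining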
[8] = target: ATP-dependent DNA helicase Q1 (Homo sapiens) (UniProt P46063); assay: qHTS Validation Assay for Inhibitors of RecQ-Like Dna Helicase 1 (RECQ1) (AID 2353);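 note: plate controls were DMSO vehicle for no effect and enzyme-free control for full effect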
Chain of ATP-dependent DNA helicase Q1 (Homo sapiens) (P46063 whole entry, looked up): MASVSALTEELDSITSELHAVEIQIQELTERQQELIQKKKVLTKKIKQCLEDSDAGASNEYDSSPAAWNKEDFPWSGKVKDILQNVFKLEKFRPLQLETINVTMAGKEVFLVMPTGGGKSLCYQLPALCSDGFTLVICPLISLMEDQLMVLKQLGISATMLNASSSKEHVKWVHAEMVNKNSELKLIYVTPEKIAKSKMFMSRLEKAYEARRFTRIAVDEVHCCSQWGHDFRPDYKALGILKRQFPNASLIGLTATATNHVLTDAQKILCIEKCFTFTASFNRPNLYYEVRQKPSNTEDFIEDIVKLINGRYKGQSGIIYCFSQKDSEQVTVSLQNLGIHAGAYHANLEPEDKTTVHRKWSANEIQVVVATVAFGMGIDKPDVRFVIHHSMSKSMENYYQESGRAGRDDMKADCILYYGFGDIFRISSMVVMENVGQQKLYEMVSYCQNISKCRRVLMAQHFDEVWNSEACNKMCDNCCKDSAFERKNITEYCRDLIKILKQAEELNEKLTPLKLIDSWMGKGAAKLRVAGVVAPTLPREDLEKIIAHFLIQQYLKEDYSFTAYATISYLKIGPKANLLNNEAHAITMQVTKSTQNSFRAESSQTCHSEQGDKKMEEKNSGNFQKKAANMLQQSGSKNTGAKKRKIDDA
Method in brief: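 50 nM RECQ1T1 preincubated 15 min with compound in Tris pH 8.0 buffer with MgCl2, DTT, Tween-20 and 2.5 ug/ml poly(dI-dC); started with 200 nM TAMRA/BHQ-2 forked duplex and 2 mM ATP. Unwinding read as fluorescence (525/598 nm), two reads 2 h apart.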

[9] = target: RecQ-like DNA helicase BLM (Homo sapiens) (UniProt P54132); assay: qHTS Validation Assay for Inhibitors of Bloom's syndrome helicase (BLM) (AID 2364);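 note: plate controls were DMSO vehicle for no effect and enzyme-free control for full effect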
Chain of RecQ-like DNA helicase BLM (Homo sapiens) (P54132 whole entry, looked up): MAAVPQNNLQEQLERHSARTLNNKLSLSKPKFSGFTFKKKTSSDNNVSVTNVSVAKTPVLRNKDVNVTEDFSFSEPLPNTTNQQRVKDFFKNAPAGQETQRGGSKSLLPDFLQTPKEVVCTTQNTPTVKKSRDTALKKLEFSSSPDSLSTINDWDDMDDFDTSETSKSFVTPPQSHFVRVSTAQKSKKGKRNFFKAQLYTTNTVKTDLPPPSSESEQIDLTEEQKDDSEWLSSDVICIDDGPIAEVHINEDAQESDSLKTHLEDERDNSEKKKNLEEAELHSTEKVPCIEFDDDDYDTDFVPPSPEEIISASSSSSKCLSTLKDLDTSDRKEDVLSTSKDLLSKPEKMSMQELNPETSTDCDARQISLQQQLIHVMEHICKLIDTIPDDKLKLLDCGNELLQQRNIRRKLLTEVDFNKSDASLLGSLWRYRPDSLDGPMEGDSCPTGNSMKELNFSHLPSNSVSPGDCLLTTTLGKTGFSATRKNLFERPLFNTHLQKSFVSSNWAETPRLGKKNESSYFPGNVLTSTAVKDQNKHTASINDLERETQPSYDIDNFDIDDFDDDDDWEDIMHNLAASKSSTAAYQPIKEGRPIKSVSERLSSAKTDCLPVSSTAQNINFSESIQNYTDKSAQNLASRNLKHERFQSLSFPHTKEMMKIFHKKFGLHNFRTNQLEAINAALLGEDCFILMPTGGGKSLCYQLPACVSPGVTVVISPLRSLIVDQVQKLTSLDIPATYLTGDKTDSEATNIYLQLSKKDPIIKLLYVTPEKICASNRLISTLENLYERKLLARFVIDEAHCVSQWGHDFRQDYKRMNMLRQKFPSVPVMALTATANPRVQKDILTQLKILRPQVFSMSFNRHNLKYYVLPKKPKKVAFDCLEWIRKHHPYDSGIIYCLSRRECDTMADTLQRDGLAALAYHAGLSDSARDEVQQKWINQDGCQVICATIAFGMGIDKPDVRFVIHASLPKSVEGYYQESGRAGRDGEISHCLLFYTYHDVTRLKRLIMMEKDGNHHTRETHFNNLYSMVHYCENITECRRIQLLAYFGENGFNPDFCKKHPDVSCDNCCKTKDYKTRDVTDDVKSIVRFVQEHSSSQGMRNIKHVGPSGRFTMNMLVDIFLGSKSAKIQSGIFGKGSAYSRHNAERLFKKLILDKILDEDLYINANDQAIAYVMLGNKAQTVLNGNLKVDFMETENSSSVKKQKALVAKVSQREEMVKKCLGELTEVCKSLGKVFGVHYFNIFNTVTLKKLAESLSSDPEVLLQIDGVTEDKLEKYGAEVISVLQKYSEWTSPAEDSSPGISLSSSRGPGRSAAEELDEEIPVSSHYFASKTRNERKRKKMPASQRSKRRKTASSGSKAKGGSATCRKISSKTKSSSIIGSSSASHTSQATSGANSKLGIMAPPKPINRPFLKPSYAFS
Method in brief: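 BLM 50 nM in 25 mM Tris-HCl pH 8.0, 5 mM NaCl, 2 mM MgCl2, 1 mM DTT, 0.01% Tween-20, 2.5 ug/ml poly(dI-dC); 15 min cpd preinc, RT. Start: 200 nM forked DNA + 2 mM ATP (final). TAMRA read, 2 reads 2 h apart.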

[10] = Quantitative high throughput screen for delayed death inhibitors of the malarial parasite plastid, 96 hour incubation (AID 488745);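 note: luciferase-expressing P. falciparum in erythrocytes at 2% hematocrit and 0.1% parasitemia; % is set by controls: 0 for no effect and ±100 for the full control effect; nearly all actives have a fitted effect of over 70% in size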
Method in brief: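 Growth of reporter-bearing P. falciparum in red cells is measured after 96 h with compound, covering two erythrocytic cycles. Luminescence from the integrated luciferase serves as the growth signal.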

[11] = Quantitative high throughput screen for delayed death inhibitors of the malarial parasite plastid, 48 hour incubation (AID 488752); note: % is set by controls: 0 for no effect and ±100 for the full control effect; nearly all actives have a fitted effect of over 65% in size
Method in brief: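 One parasite generation (48 h, 37 C, 5% CO2) of luciferase-reporter P. falciparum in erythrocytes is run with test compound; decreased luminescence indicates inhibited growth.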

[12] = target: M-phase phosphoprotein 8 (Homo sapiens) (UniProt Q99549); assay: qHTS Validation Assay for Inhibitors for MPP8 Chromodomain Interactions with Methylated Histone Tails (AID 488949);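 note: AlphaScreen signal from MPP8 chromodomain bound to biotinylated H3K9me3 peptide; top concentration of the series differs between compounds; % is set by controls: 0 for no effect and ±100 for the full control effect; nearly all actives have a fitted effect of over 55% in size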
Method in brief: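 MPP8 (50 nM) was preincubated with biotinylated H3(1-18)K9me3 peptide (50 nM) in PBS pH 7.4, 0.01% Tween-20 for 30 min at room temperature, then with compounds for 30 min; binding was detected by AlphaScreen.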

[13] = target: Thyrotropin receptor (Homo sapiens) (UniProt P16473); assay: qHTS Assay for Antagonists of the Thyroid Stimulating Hormone Receptor (AID 488980); note: 0% is about no effect
Chain of Thyrotropin receptor (Homo sapiens) (P16473 whole entry, looked up): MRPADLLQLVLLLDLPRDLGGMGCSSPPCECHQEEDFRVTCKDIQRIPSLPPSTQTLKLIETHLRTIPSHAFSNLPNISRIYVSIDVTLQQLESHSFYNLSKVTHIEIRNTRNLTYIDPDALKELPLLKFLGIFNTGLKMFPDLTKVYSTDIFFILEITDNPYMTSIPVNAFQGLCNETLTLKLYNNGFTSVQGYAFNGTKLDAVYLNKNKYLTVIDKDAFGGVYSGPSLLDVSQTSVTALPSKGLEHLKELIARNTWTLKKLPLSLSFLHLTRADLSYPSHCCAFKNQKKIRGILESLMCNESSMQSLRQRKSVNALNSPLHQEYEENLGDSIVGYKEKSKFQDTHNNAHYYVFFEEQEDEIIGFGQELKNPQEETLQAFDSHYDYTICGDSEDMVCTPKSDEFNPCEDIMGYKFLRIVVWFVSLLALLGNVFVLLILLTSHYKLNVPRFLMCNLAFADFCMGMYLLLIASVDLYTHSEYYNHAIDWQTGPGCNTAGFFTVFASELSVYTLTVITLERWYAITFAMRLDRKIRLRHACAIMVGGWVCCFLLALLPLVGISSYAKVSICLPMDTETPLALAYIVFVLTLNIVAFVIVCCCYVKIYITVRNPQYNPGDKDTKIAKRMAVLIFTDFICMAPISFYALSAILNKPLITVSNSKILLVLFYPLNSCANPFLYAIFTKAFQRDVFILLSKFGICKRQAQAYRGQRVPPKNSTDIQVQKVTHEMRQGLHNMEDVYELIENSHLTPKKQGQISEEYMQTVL
Method in brief: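 HEK293 cells transfected with human TSHR, suspended in HEPES-buffered HBSS with 70 uM RO 20-1724, were treated with compounds plus TSH at EC80 (4 nM final). cAMP was measured by competitive HTRF (cryptate anti-cAMP antibody, cAMP-d2 acceptor).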

[14] = target: Galactokinase (Homo sapiens) (UniProt P51570); assay: qHTS Validation Assay for Inhibitors of Human Galactokinase (GALK) (AID 493189); note: 0% is about no effect
Chain of Galactokinase (Homo sapiens) (P51570 whole entry, looked up): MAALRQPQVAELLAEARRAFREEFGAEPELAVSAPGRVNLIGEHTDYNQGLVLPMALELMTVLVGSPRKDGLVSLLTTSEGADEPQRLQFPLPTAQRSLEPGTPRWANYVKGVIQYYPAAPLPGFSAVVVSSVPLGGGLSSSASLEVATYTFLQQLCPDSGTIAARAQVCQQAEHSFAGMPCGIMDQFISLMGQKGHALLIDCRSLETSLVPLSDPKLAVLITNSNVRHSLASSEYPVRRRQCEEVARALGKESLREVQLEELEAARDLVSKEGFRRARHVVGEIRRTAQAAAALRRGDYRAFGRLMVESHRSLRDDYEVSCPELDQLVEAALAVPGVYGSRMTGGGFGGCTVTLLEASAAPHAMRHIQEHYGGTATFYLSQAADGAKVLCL
Method in brief: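 GALK (5 nM) with 35 uM ATP and 100 uM galactose in HEPES pH8.0, MgCl2, NaCl, DTT, BSA; 1 h at room temperature. Residual ATP read by Kinase-Glo Plus luminescence after 10 min.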

[15] = Validation screen for small molecules that induce DNA re-replication in SW480 colon adenocarcinoma cells (AID 504364); note: 0% is about no effect
Method in brief: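 Cells are treated 48 hr with test compound, stained 40 min with Hoechst at 37 C, and scanned for nuclear fluorescence; compounds inducing re-replication increase nuclei with elevated intensity.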

[16] = target: Ubiquitin carboxyl-terminal hydrolase 1 (Homo sapiens) (UniProt O94782); assay: Inhibitors of USP1/UAF1: Pilot qHTS (AID 504865);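 note: rhodamine fluorescence freed from ubiquitin-rhodamine substrate followed over time; top concentration of the series differs between compounds; % is set by controls: 0 for no effect and ±100 for the full control effect; nearly all actives have a fitted effect of over 35% in size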
Chain of Ubiquitin carboxyl-terminal hydrolase 1 (Homo sapiens) (O94782 whole entry, looked up): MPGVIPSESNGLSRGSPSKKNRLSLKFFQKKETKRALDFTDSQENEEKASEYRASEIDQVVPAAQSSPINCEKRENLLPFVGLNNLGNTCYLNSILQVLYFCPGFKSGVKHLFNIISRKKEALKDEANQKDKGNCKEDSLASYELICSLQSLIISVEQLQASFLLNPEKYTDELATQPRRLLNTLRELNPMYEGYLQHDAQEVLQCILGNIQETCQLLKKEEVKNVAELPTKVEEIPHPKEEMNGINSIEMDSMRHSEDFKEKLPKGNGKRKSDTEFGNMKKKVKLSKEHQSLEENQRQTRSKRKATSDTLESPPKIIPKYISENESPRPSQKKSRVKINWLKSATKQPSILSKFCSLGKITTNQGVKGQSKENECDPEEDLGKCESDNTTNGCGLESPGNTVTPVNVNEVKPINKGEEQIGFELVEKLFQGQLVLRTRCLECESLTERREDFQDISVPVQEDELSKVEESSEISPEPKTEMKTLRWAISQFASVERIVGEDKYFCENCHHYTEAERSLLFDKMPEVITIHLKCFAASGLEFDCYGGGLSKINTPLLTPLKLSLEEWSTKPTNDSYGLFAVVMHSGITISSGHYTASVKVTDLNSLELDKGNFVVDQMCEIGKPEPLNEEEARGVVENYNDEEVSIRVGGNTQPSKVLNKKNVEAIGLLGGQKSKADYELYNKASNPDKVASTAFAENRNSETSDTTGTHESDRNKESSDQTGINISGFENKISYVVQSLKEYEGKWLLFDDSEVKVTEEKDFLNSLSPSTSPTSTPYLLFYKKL
Method in brief: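 USP1/UAF1 complex (1nM) preincubated with compound 15 min at room temperature, then Ub-Rho substrate (150nM final) added. Fluorescence read kinetically at 480/540 nm, 6 reads every 60 seconds. Buffer: 50mM HEPES pH 7.8, 0.5mM EDTA, 0.1 mg/ml BSA, 1mM TCEP, 0.01% Tween-20.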

[17] = target: DNA dC->dU-editing enzyme APOBEC-3G (Homo sapiens) (UniProt Q9HC16); assay: qHTS for inhibitors of Vif-A3G interactions: Validation (AID 588379); note: 0% is about no effect
Chain of DNA dC->dU-editing enzyme APOBEC-3G (Homo sapiens) (Q9HC16 whole entry, looked up): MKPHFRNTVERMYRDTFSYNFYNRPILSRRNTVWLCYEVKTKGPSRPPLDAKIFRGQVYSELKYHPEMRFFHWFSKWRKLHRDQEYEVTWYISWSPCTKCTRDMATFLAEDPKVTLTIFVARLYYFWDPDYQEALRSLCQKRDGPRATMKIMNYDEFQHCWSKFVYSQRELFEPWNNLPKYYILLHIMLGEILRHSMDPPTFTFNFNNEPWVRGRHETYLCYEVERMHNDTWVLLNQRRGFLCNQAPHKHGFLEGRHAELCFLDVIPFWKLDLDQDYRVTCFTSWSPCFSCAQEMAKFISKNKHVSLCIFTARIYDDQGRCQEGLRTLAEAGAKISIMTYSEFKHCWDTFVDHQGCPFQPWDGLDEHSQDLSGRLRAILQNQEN
Method in brief: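 HeLa cells stably expressing Vif and A3G-eYFP, 700 cells/well, incubated overnight at 37 deg C, then exposed to compound overnight at 37 deg C. Inhibition of Vif-mediated degradation read as increased yellow fluorescence (Ex 488/Em 500-530) by laser-scanning cytometry.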

[18] = system: Zika virus NS2B-NS3 protease; assay: Primary screen GU AMC qHTS for Zika virus inhibitors (AID 1347154);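 note: 0% = no-inhibitor control and -100% = no-enzyme control; nearly all actives have a fitted effect of over 70% in size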
Method in brief: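 Unlinked Zika NS2B hydrophilic domain/NS3 protease domain noncovalent complex (25 nM final) in 10 mM Tris-HCl pH 8.0, 0.01% Tween 20, with AMC peptide substrate. Fluorescence (ex 340, em 450 nm) change over 15 min, room temperature; percent inhibition fitted to 4-parameter Hill equation.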

[19] = Primary qHTS for small molecule stabilizers of the endoplasmic reticulum resident proteome: Secreted ER Calcium Modulated Protein (SERCaMP) assay (AID 1508630); note: % is set by controls: 0 for no effect and ±100 for the full control effect
Method in brief: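 GLuc-SERCaMP-expressing SH-SY5Y cells, pretreated 16 h with compound, are challenged with thapsigargin to empty ER calcium stores; after 4 h, coelenterazine is added directly to the medium and luminescence is imaged.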

NCCCCCCNS(=O)(=O)c1cccc2c(Cl)cccc12
inactive: outcome [1] | activity change, negative = inhibition ([2]; at 57.5 µM (top of the series)) 3.12% | Potency [3] | Potency [4] | Potency [6] | Potency [8] | Potency [9] | Potency [10] | Potency [11] | Potency [12] | outcome [13] | outcome [14] | outcome [15] | Potency [16] | Potency [17] | Potency [18] | Potency [19]
16.8%: max response ([2]; measured here: lipid channel max response)
13.8%: max response ([2]; measured here: cell count channel max response)
active: Potency [5] 11.2 µM | Potency [7] 12.6 µM
